In ChEMBL document CHEMBL1157539, “Thousands of chemical starting points for antimalarial lead identification” (Nature, 2010):

Each compound was assayed on Plasmodium falciparum (assay: GSK_TCMDC: Inhibition of Plasmodium falciparum 3D7 in whole red blood cells, using parasite LDH activity as an index of growth. Test compounds present at 2uM).
Format: functional

Compared with `O=C(Nc1ccc(N2CCCCC2)c(Cl)c1)c1ccco1`, `O=C(Nc1ccc(OC2CCN(Cc3ccc(F)cc3)CC2)c(Cl)c1)c1ccoc1.O=C(O)C(F)(F)F` is lower in Inhibition: 96% for the first, 89% for the second.

Compared with `O=C(Nc1ccc(Cn2ncc(N3CCCNCC3)c(Cl)c2=O)cc1)Nc1ccc(F)cc1[N+](=O)[O-]`, `NC(=O)c1ccccc1Nc1nc(Nc2ccc(N3CCOCC3)cc2)ncc1[N+](=O)[O-].O=C(O)C(F)(F)F` is higher in Inhibition: 90% for the first, 98% for the second.

First: COc1ccc(-n2ccnc2SCC(=O)Nc2cc(Cl)ccc2OC)c(OC)c1
Second: COc1ccc(-c2cncc(-c3ccc(OC)c(OC)c3)n2)cc1OC.Cl
The Inhibition of the first is higher: 96% for the first, 95% for the second.

Compared with `C[C@@H](CC1CCCCC1)OC(=O)N[C@H]1CCN(C#N)C1`, `Cc1ccc(F)c(OCC2CCCN(c3ccc(C(=O)NC4CC4)cn3)C2)c1` (stereo not given) is higher in Inhibition: 95% for the first, 96% for the second.

Compared with `CCNc1cc(C(=O)N[C@@H](Cc2cc(F)cc(F)c2)[C@H](O)CNCc2cccc(C(F)(F)F)c2)cc(N2CCCCS2(=O)=O)c1.Cl`, `Cc1cc(CN2CC[C@H](NC(=O)c3ccc(Cl)c(Cl)c3)C2)ccc1OC1CCN(Cc2ccccc2)CC1.O=C(O)C(F)(F)F` is lower in Inhibition: 99% for the first, 98% for the second.

Compared with `O=S(=O)(c1c(Cl)cc(Cl)cc1Cl)N1CCCCC(c2ccc(Cl)cc2)=N1`, `CC(C)(CNC(=O)[C@@H]1CCCN(Cc2ccc(Cl)cc2)C1)c1nc(-c2ccc(Cl)c(O)c2)c(-c2ccncc2)[nH]1.Cl` is higher in Inhibition: 95% for the first, 97% for the second.

Going from `Cc1cccc2nc(-c3cccc(-c4cccc(NC(=O)NCc5ccccc5)c4)c3)[nH]c12` to `O=C(Nc1ccc(-c2cccc(-c3nc4ccccc4[nH]3)c2)cc1)Nc1ccc(F)c(F)c1F`, the Inhibition rises from 94% to 100%.

Going from `C=CCC(C)n1ncc2c3c(N)nc(N)nc3ccc21` (stereo not given) to `Nc1c2ccccc2nc2cc(Cl)ccc12`, the Inhibition rises from 93% to 100%.

First: COc1cccc(C2CCN(CCN3CCC(NC(=O)c4ccc(-c5ccc(C(F)(F)F)cc5)cc4)CC3)CC2)c1
Second: COc1ccc(C2CCN(CCCCNC(=O)c3ccc(NC(=O)c4ccc(Cl)cc4)cc3)CC2)cc1Cl
The Inhibition of the first is higher: 99% for the first, 97% for the second.

Compared with `Oc1ccc(-c2nc(-c3ccc4oc5ccc(-c6[nH]c(-c7ccc(O)cc7)nc6-c6ccccc6)cc5c4c3)c(-c3ccccc3)[nH]2)cc1`, `O=C(O)C(F)(F)F.c1cc(CNCCc2ccncc2)cc(-c2ccc(-c3nc4ccccc4[nH]3)cc2)c1` is higher in Inhibition: 84% for the first, 99% for the second.

First: Nc1ccc2nc(C=Cc3ccccc3)[nH]c2c1
Second: c1ccc(Nc2nc(-c3ccccn3)cs2)nc1
The Inhibition of the first is higher: 92% for the first, 87% for the second.

`COc1ccc2nccc([C@@H](O)CN3CCC(NCCOc4c(C)cccc4F)CC3)c2c1.O=C(O)C(=O)O` and `Cl.Cn1ncc2c3c(CCN4CCC(NCc5ccc6c(c5)NC(=O)CO6)CC4)c(Cl)cnc3ccc21` are the same in Inhibition: 100% for the first, 100% for the second.

Compared with `Cc1cccc2c3c([nH]c12)C1(CCN(Cc2ccccc2)CC1)NC(C(=O)NCc1ccccc1)C3` (stereo not given), `Cc1cccc2nc(-c3ccc(-c4cccc(CN5CCN(CCO)CC5)c4)cc3)[nH]c12.O=C(O)C(F)(F)F` is higher in Inhibition: 81% for the first, 100% for the second.

Going from `CNC(=O)c1ccccc1Nc1nc(Nc2ccc(N3CCOCC3)cc2)ncc1Cl.Cl` to `c1ccc(Oc2ccc(Nc3ccnc4cc(-c5cccc(CN6CCOCC6)c5)ccc34)cc2)cc1`, the Inhibition rises from 97% to 100%.

Going from `CC(=O)Nc1ccc(CNC2Cc3ccc(-c4ccc(Cl)c(Cl)c4)cc3C2)cc1` (stereo not given) to `COc1ccc(CC(=O)NC(CCN2CCC3(CCc4ccccc43)CC2)c2ccc(Cl)c(Cl)c2)cc1` (stereo not given), the Inhibition rises from 89% to 90%.

Going from `O=C(/C=C/c1ccc(C(F)(F)F)cc1)NCCCCCN1CCCN(C(=O)Nc2ccc(Cl)c(C(F)(F)F)c2)CC1` to `Cc1ccccc1C1CCN(C2CCC(NC(=O)/C=C/c3cccc(Cl)c3Cl)CC2)CC1` (stereo not given), the Inhibition falls from 99% to 94%.

First: CC(=O)Nc1ccc(CN2Cc3ccc(NC(=O)Nc4ccc(Oc5ccccc5)cc4)cc3C2)s1
Second: CC(C)(C)CC(=O)Nc1ccc(Nc2cc(-c3ccncc3)cc3ncc(C(N)=O)cc23)cc1
The Inhibition of the first is lower: 91% for the first, 97% for the second.

First: COc1ccc(CCN2CCC(CN(C)Cc3cnn(-c4ccccc4)c3)CC2)cc1
Second: CN(C)Cc1ccc(-c2cccc(Nc3nccc(NCC(O)c4ccccc4)n3)c2)cc1 (stereo not given)
The Inhibition of the first is lower: 90% for the first, 100% for the second.

Going from `COc1cc2ccccc2c(CON2C(=N)N=C(N)NC2(C)C)c1OC.Cl` to `CCCC1N=C(N)N=C(N)N1c1ccccc1.Cl` (stereo not given), the Inhibition falls from 96% to 93%.

Compared with `CN(C)c1ccc(-c2nnc(Sc3ccc(C#N)c([N+](=O)[O-])c3)n2Cc2ccco2)cc1`, `Cc1cccc2nc(-c3cccc(-c4ccc(CN5CCCC5CN)cc4)c3)[nH]c12.O=C(O)C(F)(F)F` (stereo not given) is higher in Inhibition: 95% for the first, 100% for the second.

What follows are compounds tested on Plasmodium falciparum (assay: GSK_TCMDC: Inhibition of Plasmodium falciparum Dd2 in whole red blood cells, using parasite LDH activity as an index of growth. Test compounds present at 2uM).
Format: functional

Going from `O=C(Nc1ccc(N2CCCCC2)c(Cl)c1)c1ccco1` to `O=C(Nc1ccc(OC2CCN(Cc3ccc(F)cc3)CC2)c(Cl)c1)c1ccoc1.O=C(O)C(F)(F)F`, the Inhibition falls from 95% to 90%.

First: O=C(Nc1ccc(Cn2ncc(N3CCCNCC3)c(Cl)c2=O)cc1)Nc1ccc(F)cc1[N+](=O)[O-]
Second: NC(=O)c1ccccc1Nc1nc(Nc2ccc(N3CCOCC3)cc2)ncc1[N+](=O)[O-].O=C(O)C(F)(F)F
The Inhibition of the first is lower: 0% for the first, 96% for the second.

Compared with `COc1ccc(-n2ccnc2SCC(=O)Nc2cc(Cl)ccc2OC)c(OC)c1`, `COc1ccc(-c2cncc(-c3ccc(OC)c(OC)c3)n2)cc1OC.Cl` is lower in Inhibition: 92% for the first, 90% for the second.

Going from `C[C@@H](CC1CCCCC1)OC(=O)N[C@H]1CCN(C#N)C1` to `Cc1ccc(F)c(OCC2CCCN(c3ccc(C(=O)NC4CC4)cn3)C2)c1` (stereo not given), the Inhibition rises from 83% to 94%.

Going from `CCNc1cc(C(=O)N[C@@H](Cc2cc(F)cc(F)c2)[C@H](O)CNCc2cccc(C(F)(F)F)c2)cc(N2CCCCS2(=O)=O)c1.Cl` to `Cc1cc(CN2CC[C@H](NC(=O)c3ccc(Cl)c(Cl)c3)C2)ccc1OC1CCN(Cc2ccccc2)CC1.O=C(O)C(F)(F)F`, the Inhibition falls from 80% to 29%.

Compared with `O=S(=O)(c1c(Cl)cc(Cl)cc1Cl)N1CCCCC(c2ccc(Cl)cc2)=N1`, `CC(C)(CNC(=O)[C@@H]1CCCN(Cc2ccc(Cl)cc2)C1)c1nc(-c2ccc(Cl)c(O)c2)c(-c2ccncc2)[nH]1.Cl` is lower in Inhibition: 93% for the first, 37% for the second.

Compared with `Cc1cccc2nc(-c3cccc(-c4cccc(NC(=O)NCc5ccccc5)c4)c3)[nH]c12`, `O=C(Nc1ccc(-c2cccc(-c3nc4ccccc4[nH]3)c2)cc1)Nc1ccc(F)c(F)c1F` is higher in Inhibition: 27% for the first, 96% for the second.

First: C=CCC(C)n1ncc2c3c(N)nc(N)nc3ccc21 (stereo not given)
Second: Nc1c2ccccc2nc2cc(Cl)ccc12
The Inhibition of the first is higher: 95% for the first, 86% for the second.

First: COc1cccc(C2CCN(CCN3CCC(NC(=O)c4ccc(-c5ccc(C(F)(F)F)cc5)cc4)CC3)CC2)c1
Second: COc1ccc(C2CCN(CCCCNC(=O)c3ccc(NC(=O)c4ccc(Cl)cc4)cc3)CC2)cc1Cl
The Inhibition of the first is higher: 99% for the first, 75% for the second.

First: Oc1ccc(-c2nc(-c3ccc4oc5ccc(-c6[nH]c(-c7ccc(O)cc7)nc6-c6ccccc6)cc5c4c3)c(-c3ccccc3)[nH]2)cc1
Second: O=C(O)C(F)(F)F.c1cc(CNCCc2ccncc2)cc(-c2ccc(-c3nc4ccccc4[nH]3)cc2)c1
The Inhibition of the first is lower: 71% for the first, 97% for the second.

Compared with `Nc1ccc2nc(C=Cc3ccccc3)[nH]c2c1`, `c1ccc(Nc2nc(-c3ccccn3)cs2)nc1` is higher in Inhibition: 89% for the first, 93% for the second.

Going from `COc1ccc2nccc([C@@H](O)CN3CCC(NCCOc4c(C)cccc4F)CC3)c2c1.O=C(O)C(=O)O` to `Cl.Cn1ncc2c3c(CCN4CCC(NCc5ccc6c(c5)NC(=O)CO6)CC4)c(Cl)cnc3ccc21`, the Inhibition falls from 95% to 92%.

First: Cc1cccc2c3c([nH]c12)C1(CCN(Cc2ccccc2)CC1)NC(C(=O)NCc1ccccc1)C3 (stereo not given)
Second: Cc1cccc2nc(-c3ccc(-c4cccc(CN5CCN(CCO)CC5)c4)cc3)[nH]c12.O=C(O)C(F)(F)F
The Inhibition of the first is lower: 8% for the first, 55% for the second.

First: CNC(=O)c1ccccc1Nc1nc(Nc2ccc(N3CCOCC3)cc2)ncc1Cl.Cl
Second: c1ccc(Oc2ccc(Nc3ccnc4cc(-c5cccc(CN6CCOCC6)c5)ccc34)cc2)cc1
The Inhibition of the first is lower: 97% for the first, 100% for the second.

Compared with `CC(=O)Nc1ccc(CNC2Cc3ccc(-c4ccc(Cl)c(Cl)c4)cc3C2)cc1` (stereo not given), `COc1ccc(CC(=O)NC(CCN2CCC3(CCc4ccccc43)CC2)c2ccc(Cl)c(Cl)c2)cc1` (stereo not given) is higher in Inhibition: 7% for the first, 75% for the second.

First: O=C(/C=C/c1ccc(C(F)(F)F)cc1)NCCCCCN1CCCN(C(=O)Nc2ccc(Cl)c(C(F)(F)F)c2)CC1
Second: Cc1ccccc1C1CCN(C2CCC(NC(=O)/C=C/c3cccc(Cl)c3Cl)CC2)CC1 (stereo not given)
The Inhibition of the first is higher: 31% for the first, 23% for the second.

Going from `CC(=O)Nc1ccc(CN2Cc3ccc(NC(=O)Nc4ccc(Oc5ccccc5)cc4)cc3C2)s1` to `CC(C)(C)CC(=O)Nc1ccc(Nc2cc(-c3ccncc3)cc3ncc(C(N)=O)cc23)cc1`, the Inhibition rises from 25% to 85%.

Compared with `COc1ccc(CCN2CCC(CN(C)Cc3cnn(-c4ccccc4)c3)CC2)cc1`, `CN(C)Cc1ccc(-c2cccc(Nc3nccc(NCC(O)c4ccccc4)n3)c2)cc1` (stereo not given) is higher in Inhibition: 5% for the first, 100% for the second.

First: COc1cc2ccccc2c(CON2C(=N)N=C(N)NC2(C)C)c1OC.Cl
Second: CCCC1N=C(N)N=C(N)N1c1ccccc1.Cl (stereo not given)
The Inhibition of the first is higher: 10% for the first, 0% for the second.

Compared with `CN(C)c1ccc(-c2nnc(Sc3ccc(C#N)c([N+](=O)[O-])c3)n2Cc2ccco2)cc1`, `Cc1cccc2nc(-c3cccc(-c4ccc(CN5CCCC5CN)cc4)c3)[nH]c12.O=C(O)C(F)(F)F` (stereo not given) is lower in Inhibition: 79% for the first, 47% for the second.
